Assay outcomes from PubChem.
EWS-Fli block – inhibitors of EWS/Fli oncoprotein transcriptional activity; A673 NR0B1-luciferase reporter, viability-normalised; inhibition, % at 12.6 µM; 350,000 tested, 0.67% active;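 active means mean inhibition of at least 50% after viability correction, with every replicate also passing that limit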;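 further: firefly luciferase signal divided by Alamar Blue viability fluorescence both relative to DMSO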
TWEAK Fn14 block – TWEAK-Fn14 signaling inhibition; TWEAK-stimulated Fn14 reporter cells, luciferase luminescence, 8 h; inhibition, % at 10 µM; 360,000 tested, 2% active; AID 1159606; in the data active means inhibition above about 50%
TROY NFkB inh – TROY signaling inhibition; Q293 LMP1-TROYcd NF-kB luciferase reporter, 4 h; inhibition, % at 10 µM; 360,000 tested, 0.98% active; AID 1347056;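 active means compounds whose plate-normalised and pattern-corrected inhibition of the luciferase reporter signal at the single screening dose is 50% or more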
LGR2 antag – inhibitors of bursicon-induced Drosophila LGR2 receptor cAMP signaling. 380,000 tested, 0.35% active. inhibition, % at 9.99 µM. HEK293 LGR2, CRE-luciferase, bursicon-stimulated, 4 h. AID 720647;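 active means drop in luminescence signal, shown as inhibition above about 50% in the replicate tests, limit read from the data, passing the limit was not always enough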;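 further: agonist challenge used bursicon conditioned medium at about half maximal strength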
EBV LMP1 NFkB – inhibitors of Epstein-Barr LMP1-induced NF-kappaB reporter. 350,000 tested, 0.69% active. LMP1-induced NF-kappaB luciferase reporter cells, luminescence. inhibition, % at 12.5 µM. AID 504558; in the data active means inhibition above about 41%
Numbers stand for hits. This is a sample that favours compounds with a hit; in the whole collection about 2.6% have one here.

For CO[C@@H]1CN(C)C(=O)c2cc(NS(C)(=O)=O)ccc2OC[C@H](C)N(CC2CC2)C[C@@H]1C the results were EWS-Fli block inactive and LGR2 antag inactive.
Screening O=c1cc(C2CCCCC2)[nH]c(=O)[nH]1 returned EWS-Fli block inactive, TWEAK Fn14 block inactive, TROY NFkB inh inactive, LGR2 antag inactive and EBV LMP1 NFkB 52.
Screening C[C@H]1CN([C@@H](C)CO)C(=O)c2cc(NS(=O)(=O)c3ccc(Cl)cc3)ccc2O[C@H]1CN(C)Cc1ccncc1 returned EWS-Fli block inactive and LGR2 antag inactive.
For O=C1C(Br)=C(c2ccccc2)C(c2ccccc2)=C1c1ccccc1 the results were TWEAK Fn14 block 57, TROY NFkB inh inactive and EBV LMP1 NFkB inactive.
For O=C(NCc1ccccc1)c1c[nH]c2ccc(S(=O)(=O)Nc3ccc4c(c3)OCCO4)cc2c1=O the results were TWEAK Fn14 block inactive, LGR2 antag inactive and EBV LMP1 NFkB inactive.
`C[C@H](CO)N1C[C@H](C)[C@@H](CN(C)CC2CCCCC2)Oc2ccc(NC(=O)CCC(F)(F)F)cc2C1=O` gave EWS-Fli block inactive.
Screening Cc1ccc2[nH]c(-c3ccccc3)cc(=O)c2c1 returned EWS-Fli block 58.1, TWEAK Fn14 block inactive, TROY NFkB inh inactive and EBV LMP1 NFkB inactive.
Screening Cc1ccccc1-c1ccc2c(c1)O[C@@H](CN(C)Cc1ccncc1)[C@H](C)CN([C@H](C)CO)S2(=O)=O returned EWS-Fli block 66 and LGR2 antag inactive.
`O=C(CSc1nc2ccccc2o1)Nc1nc2c(s1)CCCC2` gave EWS-Fli block inactive, TWEAK Fn14 block 89, TROY NFkB inh inactive, LGR2 antag inactive and EBV LMP1 NFkB inactive.
For O=C1N=C(N2CCCC2)S/C1=C\C=C\c1ccccc1 the results were EWS-Fli block inactive, TWEAK Fn14 block 77, TROY NFkB inh 72 and EBV LMP1 NFkB inactive.
Screening C[C@H]1CN([C@@H](C)CO)S(=O)(=O)c2ccc(C#CC(C)(C)O)cc2O[C@H]1CN(C)Cc1ccncc1 returned EWS-Fli block inactive and LGR2 antag inactive.
`N#Cc1cccc(-c2ccc([C@@H]3[C@H](CO)N4CCCCN(C(=O)Nc5cccc(F)c5)C[C@@H]34)cc2)c1` gave EWS-Fli block inactive and LGR2 antag 96.
Screening COc1ccc(C(c2sc3nc(C)nn3c2O)N2CCc3ccccc3C2)cc1 (configuration not stated) returned EWS-Fli block inactive, TWEAK Fn14 block inactive, TROY NFkB inh inactive, LGR2 antag inactive and EBV LMP1 NFkB inactive.
`CCOC(=O)C1=C(C)NC(=O)CC1c1cc2c(cc1Br)OCO2` (configuration not stated) gave TWEAK Fn14 block 100 and EBV LMP1 NFkB inactive.
Screening C[C@@H]1CN([C@@H](C)CO)C(=O)c2c(c3ccccc3n2C)-c2ccccc2CO[C@@H]1CN(C)S(=O)(=O)c1ccc(C(F)(F)F)cc1 returned EWS-Fli block inactive and LGR2 antag inconclusive.
Screening Cn1c(=O)c2nc(NCc3ccccc3)cnc2n(C)c1=O returned EWS-Fli block inactive, TWEAK Fn14 block inactive, TROY NFkB inh inactive, LGR2 antag inactive and EBV LMP1 NFkB inactive.
For O=S(=O)(Nc1ccc2c(c1)OCCO2)c1cccc2nsnc12 the results were TWEAK Fn14 block 95.3, TROY NFkB inh 84.5, LGR2 antag inactive and EBV LMP1 NFkB inactive.
O=C(C[C@H]1CC[C@H](NC(=O)c2ccc3c(c2)OCO3)[C@H](CO)O1)NCc1ccc(F)cc1 was read as EWS-Fli block inactive and LGR2 antag inactive.
O=C(Nc1ccccc1Cl)N1[C@H](CO)[C@H]2c3ccccc3NC[C@H]21 was read as EWS-Fli block inactive and LGR2 antag inactive.
CNC(=O)C[C@H]1CC[C@H]2[C@@H](COC[C@@H](O)CN2S(=O)(=O)c2ccccc2Cl)O1 was read as LGR2 antag inactive.
For COc1ccc(CCN2C(=O)CSC2=Nc2ccc(C(C)C)cc2)cc1OC the results were EWS-Fli block inactive, TWEAK Fn14 block 58, TROY NFkB inh inactive, LGR2 antag inactive and EBV LMP1 NFkB inactive.
For CO[C@H]1CN(C)C(=O)c2ccc(NS(C)(=O)=O)cc2OC[C@@H](C)N(Cc2cccnc2)C[C@H]1C the results were EWS-Fli block inactive and LGR2 antag inactive.
Screening CCOc1cc(C(=O)Nc2cccnc2)cc(OCC)c1OCC returned EWS-Fli block inactive, TWEAK Fn14 block inactive, TROY NFkB inh 52, LGR2 antag inactive and EBV LMP1 NFkB inactive.
For COc1cc(NC(=O)c2cccs2)c(C(=O)OCC(=O)c2cc(C)n(-c3ccc(F)cc3)c2C)cc1OC the results were EWS-Fli block inactive, TWEAK Fn14 block 90, TROY NFkB inh 83, LGR2 antag inactive and EBV LMP1 NFkB inactive.
For O=C(/C=C/c1ccnc2ccccc12)c1cccs1 the results were EWS-Fli block inactive, TWEAK Fn14 block 65.5, TROY NFkB inh 70.3, LGR2 antag inactive and EBV LMP1 NFkB inactive.
For C[C@H](CO)N1C[C@H](C)[C@@H](CN(C)C(=O)Cc2ccccc2)Oc2cc(C#Cc3ccccc3F)ccc2S1(=O)=O the results were EWS-Fli block inactive and LGR2 antag inactive.
Screening O=C(Nc1ccc(Cl)c(Cl)c1)c1cccc(S(=O)(=O)NCc2cccnc2)c1 returned TWEAK Fn14 block 90, TROY NFkB inh 64, LGR2 antag inactive and EBV LMP1 NFkB inactive.
For CN1CCN(c2ccc(NC(=O)c3ccco3)cc2Cl)CC1 the results were EWS-Fli block inactive, TWEAK Fn14 block inactive, TROY NFkB inh 50, LGR2 antag inactive and EBV LMP1 NFkB 60.
`CCCc1cc(C(=O)Nc2ccc(C(=O)c3ccc(F)cc3)cc2)n(C)n1` gave TWEAK Fn14 block 50.4, TROY NFkB inh 58.7 and EBV LMP1 NFkB inactive.
For COc1ccc(NC(=O)Nc2ccc3c(c2)C(=O)N([C@H](C)CO)C[C@H](C)[C@H](CN(C)C(=O)Nc2ccc(OC)cc2)O3)cc1 the results were EWS-Fli block inactive and LGR2 antag inactive.
For C[C@@H]1CCCCO[C@H](CN(C)Cc2ccc(C(F)(F)F)cc2)[C@H](C)CN([C@@H](C)CO)C(=O)c2cc(NC(=O)Nc3ccc(C(F)(F)F)cc3)ccc2O1 the results were EWS-Fli block inactive and LGR2 antag inactive.
CCCC(=O)Nc1ccccc1NC(=O)CCC was read as TWEAK Fn14 block inactive, TROY NFkB inh inactive and EBV LMP1 NFkB inactive.
Cc1ccc(NC2=C/C(=N/S(=O)(=O)c3cccs3)c3ccccc3C2=O)cc1C was read as EWS-Fli block inactive, TWEAK Fn14 block inactive, TROY NFkB inh inactive, LGR2 antag inactive and EBV LMP1 NFkB inactive.
Cc1nc2ccc3nc(NC(=O)c4ccc5c(c4)OCCO5)sc3c2s1 was read as TWEAK Fn14 block inactive, TROY NFkB inh inactive, LGR2 antag inactive and EBV LMP1 NFkB inactive.
Screening CCCNC(=O)N1CCC2(CC1)CN(C(=O)CC)[C@H](CO)c1c2c2ccc(OC)cc2n1C returned EWS-Fli block inactive and LGR2 antag inactive.
Screening Cc1nc2c(O)c3c(c(O)c2nc1C)C1C=CC3CC1 returned EWS-Fli block inactive, TWEAK Fn14 block inactive, TROY NFkB inh inactive, LGR2 antag inactive and EBV LMP1 NFkB 68.
